Assay results as given in PubChem BioAssay (NCATS).
Records with an inconclusive call do not appear. Unmarked numbers belong to inactive results. The source made the active and inactive calls. Unless noted, calls follow the shape of the dose curve; as a rule, active = well fitted curve in the direction sought with a large enough effect; inconclusive = small, poorly fitted or top-dose-only effect, or another doubt; inactive = no such curve, though single readings can be large; an effect the other way counts as inactive or inconclusive.

How the values were obtained:
[1] = tested on: Zika virus NS2B-NS3 protease; test: Primary screen GU AMC qHTS for Zika virus inhibitors (AID 1347154);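 also: 0% = no-inhibitor control and -100% = no-enzyme control; nearly all actives have a fitted effect of over 70% in size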
Method in brief: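 Unlinked Zika NS2B hydrophilic domain/NS3 protease domain noncovalent complex (25 nM final) in 10 mM Tris-HCl pH 8.0, 0.01% Tween 20, with AMC peptide substrate. Fluorescence (ex 340, em 450 nm) change over 15 min, room temperature; percent inhibition fitted to 4-parameter Hill equation.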

[2] = Primary qHTS for small molecule stabilizers of the endoplasmic reticulum resident proteome: Secreted ER Calcium Modulated Protein (SERCaMP) assay (AID 1508630); also: % is scaled to controls: 0 for no effect and ±100 for the full control effect
Method in brief: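 GLuc-SERCaMP-expressing SH-SY5Y cells, pretreated 16 h with compound, are challenged with thapsigargin to empty ER calcium stores; after 4 h, coelenterazine is added directly to the medium and luminescence is imaged.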

[3] = molecular target: Cytochrome P450 2C9 (Homo sapiens) (UniProt P11712); test: Cytochrome P450 family 2 subfamily C member 9 (CYP2C9) small molecule antagonists: luciferase biochemical (cell-free) qHTS assay (AID 1645842; active = well fitted curve in the direction sought with a large enough effect in the repeat runs; an effect the other way counts as inactive or inconclusive; also: % is scaled to controls: 0 for no effect and ±100 for the full control effect; nearly all actives have a fitted effect of over 55% in size)
Sequence of Cytochrome P450 2C9 (Homo sapiens) (P11712 whole entry, looked up): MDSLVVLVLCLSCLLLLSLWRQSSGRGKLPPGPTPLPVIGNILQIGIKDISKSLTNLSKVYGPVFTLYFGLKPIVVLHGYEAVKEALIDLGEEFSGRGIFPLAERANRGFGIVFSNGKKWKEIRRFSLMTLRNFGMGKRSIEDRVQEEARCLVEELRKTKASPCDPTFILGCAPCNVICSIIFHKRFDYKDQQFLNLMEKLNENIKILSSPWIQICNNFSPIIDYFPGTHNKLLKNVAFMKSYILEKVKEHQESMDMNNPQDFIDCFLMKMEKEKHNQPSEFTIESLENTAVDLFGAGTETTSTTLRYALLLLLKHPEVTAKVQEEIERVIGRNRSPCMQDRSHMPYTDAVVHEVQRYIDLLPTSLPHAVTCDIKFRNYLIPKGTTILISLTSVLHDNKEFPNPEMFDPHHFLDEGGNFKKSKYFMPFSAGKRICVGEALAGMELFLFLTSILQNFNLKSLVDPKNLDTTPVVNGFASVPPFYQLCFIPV
Method in brief: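 Luminescence, after 20 min with luciferin detection reagent, reflected CYP2C9 turnover during a 1 h NADPH-driven reaction at 37C. Enzyme-substrate mix contained 0.4% bovine serum albumin and was preincubated with compound 10 min at room temperature.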

[4] = Primary qHTS for inhibitors of nuclear receptor binding SET domain protein 2 (NSD2) in an isogenic RCH-ACV NSD2 p.E1099K mutant (9B) (AID 1645876); also: potency is read from the fitted curve at half-maximal effect; nearly all actives have a fitted effect of over 70% in size
[5] = Primary qHTS for inhibitors of nuclear receptor binding SET domain protein 2 (NSD2) in an RCH-ACV wild type WT cells (2C) (AID 1645877); also: potency is read from the fitted curve at half-maximal effect; nearly all actives have a fitted effect of over 70% in size
[6] = qHTS assay to identify inhibitors of the type 1 interferon - major histocompatibility complex class I in skeletal muscle: Counter screen cell viability and HiBit confirmation (AID 1347412); details: iHSKM muscle cells + IFN-b, HiBiT or CellTiter-Glo, 24 h; also: nearly all actives have a fitted effect of over 60% in size; also: potency is read from the fitted curve at half-maximal effect; as to activity change, negative = inhibition: % is scaled to controls: 0 for no effect and ±100 for the full control effect
Method in brief: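 HLA-B*08:01–HiBiT knock-in immortalized human myoblasts (C25cl48) stimulated with 4.0 ng/ml human IFN-beta and dosed with compound in a 12-point 1:3 titration (top final 46 uM). After 24 hrs at 37 C, HiBiT lytic luminescence or CellTiter Glo ATP read out.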

Q: With `C=C1C(=O)O[C@@H]2[C@H]3O[C@]3(C)CC/C=C(\C)CC[C@@H]12` as the compound, how does the Potency [1] read?
A: inactive

Q: What about the Potency [2] of the same compound?
A: inactive

Q: And the Potency [3]?
A: inactive

Q: And the Potency [4]?
A: 3.72 µM (active)

Q: And the Potency [5]?
A: 2.09 µM (active)

Q: And the Potency ([6]; HiBiT)?
A: 7.01 µM (active)

Q: What about the activity change, negative = inhibition ([6]; Viability, at 45.9 µM (top of the series)) of the same compound?
A: 0.032%
